Assay results: the supplement of paper PMC10849652
Of roughly 7,900 targets only a part is listed; those with a hit were picked by preference. About 0.6% of all pairs of compound and target were hits.

Compound: Cc1sc2c(c1C)C(c1ccc(Cl)cc1)=N[C@@H](CC(=O)OC(C)(C)C)c1nnc(C)n1-2
Experiment: log2 fold change, soluble protein after heating vs DMSO (PISA); higher = thermal stabilisation; K562 cells, 10 uM, 30 min; active = over 0.2 and 3.5 SD of the protein, either way, in both replicates (recomputed)
In short: (§1)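 K562 cells at 2×10^6 cells/mL were treated for 30 min with 10 μM compound, and aliquots were heated for 3 min over 48°C-58°C before pooling. Extraction used PBS with 0.5% NP-40 at 4°C, and soluble protein was the supernatant after 21,000xg for 90 min, measured by TMTpro 16plex LC-MS/MS with channel sums equalised. Thermal stability values, relative to control samples and from duplicates, are log2 fold changes.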

Sequence of UniProt P11802 (P11802 whole entry, looked up): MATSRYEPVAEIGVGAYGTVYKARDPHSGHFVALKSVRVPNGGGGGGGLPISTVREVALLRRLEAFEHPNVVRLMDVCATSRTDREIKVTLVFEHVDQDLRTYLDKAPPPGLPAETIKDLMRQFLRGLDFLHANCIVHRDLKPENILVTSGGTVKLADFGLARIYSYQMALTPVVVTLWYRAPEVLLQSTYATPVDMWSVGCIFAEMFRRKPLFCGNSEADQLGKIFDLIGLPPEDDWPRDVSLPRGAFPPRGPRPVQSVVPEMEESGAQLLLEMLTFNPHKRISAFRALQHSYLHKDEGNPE
Sequence of UniProt P14854 (P14854 whole entry, looked up): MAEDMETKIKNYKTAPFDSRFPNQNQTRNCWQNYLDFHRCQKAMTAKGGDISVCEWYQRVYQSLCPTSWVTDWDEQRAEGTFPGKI
Sequence of UniProt Q96GQ5 (Q96GQ5 whole entry, looked up): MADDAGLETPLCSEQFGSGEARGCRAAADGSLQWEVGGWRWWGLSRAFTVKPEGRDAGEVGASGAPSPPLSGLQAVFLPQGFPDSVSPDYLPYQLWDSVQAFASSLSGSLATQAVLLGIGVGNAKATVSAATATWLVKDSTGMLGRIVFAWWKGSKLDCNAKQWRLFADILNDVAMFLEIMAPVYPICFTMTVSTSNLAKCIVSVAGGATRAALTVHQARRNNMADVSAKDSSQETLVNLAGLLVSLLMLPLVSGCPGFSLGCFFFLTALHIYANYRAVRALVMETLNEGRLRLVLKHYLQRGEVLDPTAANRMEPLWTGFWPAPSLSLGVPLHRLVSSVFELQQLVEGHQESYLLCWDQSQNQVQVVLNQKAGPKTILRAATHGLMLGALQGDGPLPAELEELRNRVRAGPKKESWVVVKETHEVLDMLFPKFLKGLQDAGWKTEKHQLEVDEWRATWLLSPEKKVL
Sequence of UniProt O14757 (O14757 whole entry, looked up): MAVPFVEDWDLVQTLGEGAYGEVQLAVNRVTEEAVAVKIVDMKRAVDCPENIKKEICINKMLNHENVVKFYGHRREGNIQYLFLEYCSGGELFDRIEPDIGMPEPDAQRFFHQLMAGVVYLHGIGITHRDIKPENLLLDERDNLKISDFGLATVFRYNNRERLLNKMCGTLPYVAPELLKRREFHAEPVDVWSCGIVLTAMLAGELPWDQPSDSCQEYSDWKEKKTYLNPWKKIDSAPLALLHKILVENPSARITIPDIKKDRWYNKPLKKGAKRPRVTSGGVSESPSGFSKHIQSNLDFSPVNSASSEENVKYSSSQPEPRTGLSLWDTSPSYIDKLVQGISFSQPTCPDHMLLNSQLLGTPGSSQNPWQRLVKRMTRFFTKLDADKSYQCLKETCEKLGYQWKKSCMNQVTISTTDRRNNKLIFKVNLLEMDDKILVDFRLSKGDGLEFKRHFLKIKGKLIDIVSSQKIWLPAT
Sequence of UniProt P08962 (P08962 whole entry, looked up): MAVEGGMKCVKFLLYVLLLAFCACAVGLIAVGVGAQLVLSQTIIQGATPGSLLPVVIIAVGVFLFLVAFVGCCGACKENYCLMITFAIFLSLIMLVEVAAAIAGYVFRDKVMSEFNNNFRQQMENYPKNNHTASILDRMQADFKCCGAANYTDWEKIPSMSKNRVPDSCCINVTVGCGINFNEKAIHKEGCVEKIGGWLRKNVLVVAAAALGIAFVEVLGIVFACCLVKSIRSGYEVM
Sequence of UniProt Q15417 (Q15417 whole entry, looked up): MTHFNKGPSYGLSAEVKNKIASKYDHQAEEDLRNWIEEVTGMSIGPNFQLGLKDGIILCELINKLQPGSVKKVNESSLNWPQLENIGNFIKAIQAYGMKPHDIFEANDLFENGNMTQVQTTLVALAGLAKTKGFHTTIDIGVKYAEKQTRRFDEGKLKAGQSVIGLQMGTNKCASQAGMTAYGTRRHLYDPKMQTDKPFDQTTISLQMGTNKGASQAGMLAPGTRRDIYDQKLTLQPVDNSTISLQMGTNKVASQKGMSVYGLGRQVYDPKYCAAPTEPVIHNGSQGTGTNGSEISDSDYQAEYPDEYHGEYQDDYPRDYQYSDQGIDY
Sequence of UniProt Q7KZN9 (Q7KZN9 whole entry, looked up): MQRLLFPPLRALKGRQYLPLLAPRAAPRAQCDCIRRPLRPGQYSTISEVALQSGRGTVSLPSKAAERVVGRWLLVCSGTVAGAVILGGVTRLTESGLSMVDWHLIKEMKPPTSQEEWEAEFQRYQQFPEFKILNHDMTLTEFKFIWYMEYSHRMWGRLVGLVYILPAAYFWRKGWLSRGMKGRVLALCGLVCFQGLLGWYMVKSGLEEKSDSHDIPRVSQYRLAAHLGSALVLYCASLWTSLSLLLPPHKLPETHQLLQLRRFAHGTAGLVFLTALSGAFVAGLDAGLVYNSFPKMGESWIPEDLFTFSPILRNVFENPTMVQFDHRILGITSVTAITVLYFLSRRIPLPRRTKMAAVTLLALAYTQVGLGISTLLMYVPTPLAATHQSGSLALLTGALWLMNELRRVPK
Sequence of UniProt Q5JTJ3 (Q5JTJ3 whole entry, looked up): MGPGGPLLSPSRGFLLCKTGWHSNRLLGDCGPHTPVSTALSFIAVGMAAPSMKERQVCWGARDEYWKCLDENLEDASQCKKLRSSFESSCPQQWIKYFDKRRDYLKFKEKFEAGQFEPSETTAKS
Sequence of UniProt Q96RR4 (Q96RR4 whole entry, looked up): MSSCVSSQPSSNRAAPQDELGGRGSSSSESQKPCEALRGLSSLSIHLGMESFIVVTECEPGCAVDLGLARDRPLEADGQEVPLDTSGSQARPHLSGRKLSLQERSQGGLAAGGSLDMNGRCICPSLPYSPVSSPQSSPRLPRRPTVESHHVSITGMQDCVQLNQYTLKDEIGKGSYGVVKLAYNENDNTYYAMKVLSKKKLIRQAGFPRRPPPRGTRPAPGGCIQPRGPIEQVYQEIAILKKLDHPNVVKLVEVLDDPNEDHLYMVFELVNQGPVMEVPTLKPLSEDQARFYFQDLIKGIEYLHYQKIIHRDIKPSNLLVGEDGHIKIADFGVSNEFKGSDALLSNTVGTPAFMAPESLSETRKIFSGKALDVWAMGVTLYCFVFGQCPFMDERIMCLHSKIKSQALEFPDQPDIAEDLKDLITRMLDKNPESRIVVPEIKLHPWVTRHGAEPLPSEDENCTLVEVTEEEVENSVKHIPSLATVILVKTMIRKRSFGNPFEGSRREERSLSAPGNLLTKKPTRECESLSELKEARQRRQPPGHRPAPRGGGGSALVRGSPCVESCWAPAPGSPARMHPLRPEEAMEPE
Sequence of UniProt Q9P0B6 (Q9P0B6 whole entry, looked up): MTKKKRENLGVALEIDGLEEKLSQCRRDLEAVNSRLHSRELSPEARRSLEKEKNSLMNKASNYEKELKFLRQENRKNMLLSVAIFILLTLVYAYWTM
Sequence of UniProt Q9Y646 (Q9Y646 whole entry, looked up): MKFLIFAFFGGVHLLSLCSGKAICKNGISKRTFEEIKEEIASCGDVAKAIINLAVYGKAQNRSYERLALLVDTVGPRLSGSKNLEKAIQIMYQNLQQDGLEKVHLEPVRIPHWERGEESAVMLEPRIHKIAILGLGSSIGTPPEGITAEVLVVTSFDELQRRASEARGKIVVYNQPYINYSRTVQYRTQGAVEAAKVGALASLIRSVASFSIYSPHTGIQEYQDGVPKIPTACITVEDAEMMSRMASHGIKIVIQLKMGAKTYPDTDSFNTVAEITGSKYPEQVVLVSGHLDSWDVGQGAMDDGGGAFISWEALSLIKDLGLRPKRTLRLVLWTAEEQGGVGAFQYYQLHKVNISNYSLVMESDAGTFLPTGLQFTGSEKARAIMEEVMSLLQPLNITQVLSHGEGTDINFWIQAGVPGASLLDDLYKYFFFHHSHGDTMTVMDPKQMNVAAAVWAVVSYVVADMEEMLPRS
Sequence of UniProt P24863 (P24863 whole entry, looked up): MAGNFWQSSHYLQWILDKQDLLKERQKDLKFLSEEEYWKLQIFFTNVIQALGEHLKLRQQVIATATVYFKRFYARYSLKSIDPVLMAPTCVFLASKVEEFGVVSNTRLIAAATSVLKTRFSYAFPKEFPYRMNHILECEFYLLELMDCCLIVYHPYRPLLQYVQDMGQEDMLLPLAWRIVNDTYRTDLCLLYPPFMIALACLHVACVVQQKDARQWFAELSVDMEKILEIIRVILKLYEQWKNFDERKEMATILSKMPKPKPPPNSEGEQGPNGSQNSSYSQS
Sequence of UniProt P46527 (P46527 whole entry, looked up): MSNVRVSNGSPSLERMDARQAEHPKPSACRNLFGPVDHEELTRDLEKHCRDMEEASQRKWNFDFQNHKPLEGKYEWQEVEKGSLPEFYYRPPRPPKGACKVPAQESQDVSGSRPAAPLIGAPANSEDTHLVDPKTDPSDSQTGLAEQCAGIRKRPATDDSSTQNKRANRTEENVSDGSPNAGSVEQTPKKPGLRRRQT
Sequence of UniProt P30305 (P30305 whole entry, looked up): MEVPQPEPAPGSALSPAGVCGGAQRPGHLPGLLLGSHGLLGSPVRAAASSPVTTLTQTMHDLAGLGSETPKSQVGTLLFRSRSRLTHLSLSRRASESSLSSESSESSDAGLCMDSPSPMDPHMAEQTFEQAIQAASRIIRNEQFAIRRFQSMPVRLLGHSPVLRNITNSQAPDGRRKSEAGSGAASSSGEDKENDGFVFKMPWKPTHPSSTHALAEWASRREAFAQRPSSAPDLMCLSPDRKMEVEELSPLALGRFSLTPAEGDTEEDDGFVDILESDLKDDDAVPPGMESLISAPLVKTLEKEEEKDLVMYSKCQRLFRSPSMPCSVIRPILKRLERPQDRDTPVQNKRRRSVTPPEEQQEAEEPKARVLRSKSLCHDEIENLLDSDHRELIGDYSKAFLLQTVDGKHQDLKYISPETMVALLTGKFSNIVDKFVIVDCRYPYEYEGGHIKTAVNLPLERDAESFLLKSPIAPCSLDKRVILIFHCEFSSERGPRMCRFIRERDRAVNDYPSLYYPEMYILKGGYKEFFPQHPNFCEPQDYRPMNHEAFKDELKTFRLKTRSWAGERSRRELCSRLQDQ
Sequence of UniProt Q9NRR8 (Q9NRR8 whole entry, looked up): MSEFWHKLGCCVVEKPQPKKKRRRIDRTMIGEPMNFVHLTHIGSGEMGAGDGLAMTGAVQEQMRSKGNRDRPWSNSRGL

Target	log2 fold change
COX6B1 (UniProt P14854)	-0.153 (inactive)
CRK (UniProt P46108)	0.028 (inactive)
CD63 (UniProt P08962)	0.009 (inactive)
CDC42SE1 (UniProt Q9NRR8)	-0.076 (inactive)
CPSF3 (UniProt Q9UKF6)	-0.026 (inactive)
CAMKK2 (UniProt Q96RR4)	0.019 (inactive)
C16orf58 (UniProt Q96GQ5)	-0.042 (inactive)

Compound: c1ccc([C@@H]2C[C@H]2NC2CCNCC2)cc1
Experiment: as above
In short: as §1

Target	log2 fold change
CLPTM1L (UniProt Q96KA5)	0.01 (inactive)
CDK17 isoform 2 (UniProt Q00537)	-0.083 (inactive)
COA6 isoform 2 (UniProt Q5JTJ3)	-0.015 (inactive)
COX15 (UniProt Q7KZN9)	-0.02 (inactive)
CNN3 (UniProt Q15417)	0.03 (inactive)
CHAMP1 (UniProt Q96JM3)	-0.006 (inactive)
CPQ (UniProt Q9Y646)	0.084 (inactive)
CLN5 (UniProt O75503)	-0.296 (inactive)
CES2 isoform 4 (UniProt O00748)	-0.141 (inactive)
CCNC (UniProt P24863)	-0.037 (inactive)
CDKN1B (UniProt P46527)	-0.004 (inactive)
CHEK1 (UniProt O14757)	0.01 (inactive)
CEPT1 (UniProt Q9Y6K0)	-0.054 (inactive)
CCDC167 (UniProt Q9P0B6)	0.073 (inactive)
CDK4 (UniProt P11802)	-0.165 (inactive)
CDC25B isoform 4 (UniProt P30305)	-0.024 (inactive)
